Holding throughout (experiment): NCI-60 one-dose screen, 48 h (100 = growth as untreated, 0 = no growth, -100 = all killed)
One assay has as its system DU-145 prostate. Particulars: 10 µM unless noted.
Another assay deals with K-562 leukemia. Particulars: 10 µM unless noted.
The next assay concerns MALME-3M melanoma. Particulars: 10 µM unless noted.
Another assay has as its system RXF 393 renal. The following applies: 10 µM unless noted.
The test system of a further assay is SF-268 CNS. The following applies: 10 µM unless noted.
In the next assay the test system is SF-295 CNS. Particulars: 10 µM unless noted.
For another assay, the system named is SF-539 CNS. The following applies: 10 µM unless noted.
For the next assay, the system named is UACC-257 melanoma. Particulars: 10 µM.
Another assay relates to M14 melanoma. The following applies: 10 µM unless noted.
The subject of the next assay is MDA-MB-231 breast. The following applies: 10 µM unless noted.

Molecules are shown by their SMILES. The panel holds about 83,000 compounds, 20% with a hit somewhere; the sample as a whole holds those more often.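 Plates (96-well) were seeded with cells, treated with compound at one concentration, and incubated for 48 hours before percent growth was determined.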 A number with no mark means an inactive call. Active and inactive are the calls of the source. Rule for the calls: active = growth percent below 10; inactive = the rest.

Take `Oc1ccc(N=Cc2ccccc2)cc1`: the growth was 89.5% in the assay on DU-145 prostate; 32.6% in the assay with K-562 leukemia; 83.5% in the assay on MALME-3M melanoma; 114% in the assay with RXF 393 renal; 95.9% in the assay on SF-268 CNS; 112% with SF-295 CNS. The growth in the assay on SF-539 CNS is 94.9%; in the assay on UACC-257 melanoma, 106%; in the assay with M14 melanoma, 91.5%.

For `COc1cccc2cc(-c3cc4ccccc4[nH]3)/c(=N/C(=S)Nc3ccccc3)oc12`, the growth with DU-145 prostate was 74.4%; in the assay on K-562 leukemia, 84.4%; in the assay on MALME-3M melanoma it was 78.9%; in the assay on MDA-MB-231 breast, 61.6%; with SF-268 CNS, 70.6%; in the assay with SF-295 CNS, 87.1%. For the same compound, the growth was 33% in the assay on SF-539 CNS and 70.6% in the assay on M14 melanoma.

In the case of `CCn1cc(C2NC(=O)c3cc(F)ccc3N2)c2cccc(Cl)c21` (configuration not stated), the growth in the assay on DU-145 prostate is 11.6%; with K-562 leukemia, 5.32% (active); in the assay on MALME-3M melanoma, 53.7%; with MDA-MB-231 breast it was 19%; with SF-268 CNS it was 41.2%; with SF-295 CNS, 10.4%. The figures for the growth with SF-539 CNS and in the assay on M14 melanoma were -26.6% (active) and 1.23% (active), respectively.

Regarding `CSc1nc(-c2cc3ccccc3o2)cc(-c2ccc(Cl)cc2)c1C#N`, the growth in the assay with DU-145 prostate was 68.5%; in the assay with K-562 leukemia it was 63.4%; in the assay on MALME-3M melanoma it was 89.3%; in the assay on MDA-MB-231 breast, 27.8%; in the assay with SF-268 CNS it was 51.7%; in the assay on SF-295 CNS, 9.92% (active). The results for the growth with SF-539 CNS and in the assay with M14 melanoma were -7.47% (active) and 67.6%, respectively.

As for `O=S(=O)(NCCCNc1nccc(-c2c(-c3ccc(F)c(O)c3)nc3sccn23)n1)c1ccc(Cl)cc1`, the growth is 87.4% in the assay with DU-145 prostate; 44.2% in the assay on K-562 leukemia; 2.69% (active) in the assay on MALME-3M melanoma; 66.4% in the assay with MDA-MB-231 breast; 82.8% in the assay with SF-268 CNS; 106% in the assay with SF-295 CNS. In addition, the growth in the assay with SF-539 CNS is 103%; with M14 melanoma, 18.1%.

As for `CCN1C(=O)/C(=c2\sc3n(c2=O)C2C(NN=3)N(CC)C(=S)N2CC)c2ccccc21` (configuration not stated), the growth was 115% in the assay with DU-145 prostate; 98% in the assay with K-562 leukemia; 93.2% in the assay on MALME-3M melanoma; 96.3% with MDA-MB-231 breast; 90.2% in the assay on SF-268 CNS; 100% in the assay on SF-295 CNS. For the same compound, the growth in the assay with SF-539 CNS is 96.3%; in the assay on M14 melanoma, 96.2%.

Turning to `CNC(C)=O`, the growth in the assay on DU-145 prostate is 99.5%; in the assay on K-562 leukemia, 90.3%; with MALME-3M melanoma, 86.1%; in the assay with RXF 393 renal, 105%; in the assay on SF-268 CNS, 98.4%; with SF-295 CNS, 93.7%. The growth with SF-539 CNS is 89.8%; in the assay with UACC-257 melanoma it was 102%; with M14 melanoma, 108%.

Take `C#CCN1C(=O)/C(=c2\sc3n(c2=O)NC2C(N=3)N(CC)C(=O)N2CC)c2ccccc21` (configuration not stated): the growth in the assay on DU-145 prostate is 41%; in the assay on K-562 leukemia it was 3.27% (active); in the assay on MALME-3M melanoma it was 51.5%; in the assay on MDA-MB-231 breast it was 69.9%; in the assay with SF-268 CNS, 75.5%; in the assay with SF-295 CNS it was 86.7%. Besides, the growth with SF-539 CNS was 38.7%; in the assay on M14 melanoma, 80.7%.

As to `NC(=O)c1c(NC(=O)c2ccc3c(c2)OCO3)sc2c1CCC(=O)C2`, the growth in the assay on DU-145 prostate was 40%; with K-562 leukemia, 1.31% (active); with MALME-3M melanoma, -44% (active); in the assay on MDA-MB-231 breast it was -20.5% (active); in the assay on SF-268 CNS, 21.5%; in the assay on SF-295 CNS, -4.12% (active). The values for the growth in the assay with SF-539 CNS and in the assay on M14 melanoma were -55.5% (active) and 16.7%, respectively.

For the compound `CCCCNc1nnc(-c2cc(-c3cc4ccccc4o3)nn2-c2ccccc2)o1`, the growth in the assay with DU-145 prostate was 102%; in the assay with K-562 leukemia, 83%; in the assay on MALME-3M melanoma, 93.1%; in the assay on MDA-MB-231 breast, 91.4%; in the assay with SF-268 CNS it was 93.9%; in the assay with SF-295 CNS it was 98.7%. For the same compound, the growth in the assay with SF-539 CNS is 97.4%; in the assay on M14 melanoma, 108%.

Consider `COc1ccc(/C=C2\Oc3cc(OCCN4CCCC4)ccc3C2=O)c(OC)c1`, for which the growth was 90.8% in the assay on DU-145 prostate; 2.26% (active) in the assay with K-562 leukemia; 102% with MALME-3M melanoma; 88.7% in the assay with MDA-MB-231 breast; 95.1% in the assay on SF-268 CNS; 100% with SF-295 CNS. Further, the growth was 87.4% with SF-539 CNS and 98.9% with M14 melanoma.

With `COc1ccc(C(=O)N2CCN(C(=O)c3cc(OC)c(OC)c(OC)c3)CC2)cc1OCCCCOc1cc2c(cc1OC)C(=O)N1CCC[C@H]1C=N2`, the growth in the assay on DU-145 prostate was 113%; in the assay with K-562 leukemia, 116%; with MALME-3M melanoma, 126%; with MDA-MB-231 breast it was 82.4%; in the assay on SF-268 CNS, 126%; with SF-295 CNS it was 109%. Besides, the growth in the assay on SF-539 CNS is 98.9%; with M14 melanoma, 115%.

Take `COc1ccc(/C=c2\sc3n(c2=O)C2C(NN=3)N(C)C(=O)N2C)cc1` (configuration not stated): the growth in the assay with DU-145 prostate is 9.2% (active); in the assay on K-562 leukemia, -34.6% (active); in the assay with MALME-3M melanoma it was 25%; in the assay with MDA-MB-231 breast it was 42.5%; with SF-268 CNS, 71.3%; in the assay on SF-295 CNS it was -7.19% (active). For the same compound, the figures for the growth in the assay on SF-539 CNS and with M14 melanoma were -16.6% (active) and 15.4%, respectively.

Regarding `Cc1cc(C(=O)CSc2nc3ccccc3c(=O)[nH]2)c(C)n1C`, the growth in the assay with DU-145 prostate is 102%; in the assay on K-562 leukemia it was 110%; in the assay with MALME-3M melanoma, 87.5%; in the assay with MDA-MB-231 breast, 90.4%; with SF-268 CNS it was 110%; in the assay on SF-295 CNS, 81.9%. The growth was 90.2% with SF-539 CNS and 112% with M14 melanoma.

Take `O=C(CC(O)c1ccncc1)c1ccccc1` (configuration not stated): the growth in the assay with DU-145 prostate is 3.98% (active); with K-562 leukemia, 57.9%; in the assay with MALME-3M melanoma, 91.9%; in the assay with RXF 393 renal it was -69.4% (active); with SF-268 CNS it was 74.9%; with SF-295 CNS, 51.8%. In addition, the growth with SF-539 CNS is 8.03% (active); with UACC-257 melanoma it was 83.1%.
